Assay results reported in PubChem BioAssay.
Calls of active or inactive are those of the source.

Tests used:
Albumin (Bos taurus) = Albumin (Bos taurus) (UniProt P02769); test: bovine serum albumin binders on microarray, profiling panel, artefact control for SMM control protein annotation, biochemical, small-molecule microarray, Alexa647 label, 635/667 nm fluorescence (AID 1118); conditions: BSA-A647 binding, fluorescence 635 nm, higher = more signal;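 further: score merges 667 nm emission intensity and signal-to-noise per printed compound spot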
Chain of Albumin (Bos taurus) (P02769 whole entry, looked up): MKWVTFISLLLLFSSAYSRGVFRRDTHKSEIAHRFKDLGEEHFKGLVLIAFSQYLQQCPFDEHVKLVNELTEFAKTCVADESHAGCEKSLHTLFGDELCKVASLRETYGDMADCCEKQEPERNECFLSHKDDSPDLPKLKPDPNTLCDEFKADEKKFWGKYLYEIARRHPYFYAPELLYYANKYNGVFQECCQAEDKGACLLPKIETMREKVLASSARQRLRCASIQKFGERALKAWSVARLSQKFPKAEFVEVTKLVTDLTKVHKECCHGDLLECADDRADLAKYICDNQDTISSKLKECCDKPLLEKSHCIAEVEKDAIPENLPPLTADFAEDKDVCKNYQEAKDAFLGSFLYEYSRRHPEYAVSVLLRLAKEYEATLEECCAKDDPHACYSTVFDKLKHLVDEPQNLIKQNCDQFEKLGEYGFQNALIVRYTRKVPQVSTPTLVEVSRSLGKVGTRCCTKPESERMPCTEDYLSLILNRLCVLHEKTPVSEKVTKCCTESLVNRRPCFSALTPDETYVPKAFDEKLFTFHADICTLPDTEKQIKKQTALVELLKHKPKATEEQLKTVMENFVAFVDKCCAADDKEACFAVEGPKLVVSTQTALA

[1] = small-molecule microarray binders of probe aXIP, primary screen, biochemical, NeuroSMM set, 635/667 nm fluorescence (AID 1119); conditions: higher = more signal, called active from +8 up or from −8 down;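 further: probe is the protein aXip251-270 applied at 1 µg/mL to compound-printed slides; binding of probe to printed compounds measured as 667 nm fluorescence plus signal to noise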
[2] = small-molecule binders of probe aNOTCH3, primary screen, biochemical, small-molecule microarray, 635/667 nm fluorescence (AID 1120); conditions: higher = more signal;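 further: probe is a biotin-tagged antibody raised against NOTCH3 rather than NOTCH3 protein; score merges spot fluorescence near 667 nm with spot signal to noise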
[3] = small-molecule binders of probe aNOTCH2, primary screen, biochemical, small-molecule microarray, 635/667 nm fluorescence (AID 1121); conditions: higher = more signal;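 further: score merges feature fluorescence read at 667 nm with its signal to noise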
[4] = target: Carbonic anhydrase 2 (Homo sapiens) (UniProt P00918); test: CAII small-molecule binders, profiling panel, biochemical, small-molecule microarray, Alexa647-labelled CAII (AID 1122); conditions: CAII-A647 binding fluorescence, higher = more signal
[5] = COS7 lysate on small-molecule microarray, probe aHis, 635 nm (AID 1123); conditions: COS7 cell lysate, fluorescence, higher = more signal;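 further: z-score combines 667nm fluorescence intensity with signal-to-noise per printed compound spot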
[6] = compound binding in COS7 lysate, probe aLAP1, primary screen, cell lysate, small-molecule microarray (AID 1124); conditions: probe aLAP1, fluorescence, higher = more signal;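 further: lysate comes from COS7 cells expressing LAP1 and is applied at 0.3 µg/mL; score merges spot fluorescence near 667 nm with signal-to-noise over triplicate slides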
Sam68 (KHDRBS1) = test: Sam68 small-molecule binders, primary screen, biochemical, small-molecule microarray, 635 nm fluorescence (AID 1125); conditions: small-molecule microarray binding, higher = more signal;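 further: score merges 667 nm channel intensity with signal to noise over triplicate slides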
[7] = system: Chordin-like protein 2 (CHRDL2); test: CHRDL2 small-molecule binders, primary screen, biochemical, small-molecule microarray, 635 nm fluorescence (AID 1126); conditions: small-molecule microarray binding, fluorescence 635 nm; higher = more signal;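 further: printed compound slides probed with Chrdl2 protein at 4 µg/mL for 1 h at 4 C; score merges 667 nm emission intensity with signal to noise over three replicate slides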
[8] = target: Concanavalin-A (Canavalia ensiformis) (UniProt P02866); test: ConA small-molecule binders, primary screen, artefact control for SMM control protein annotation, biochemical, small-molecule microarray, Alexa647 label, 635 nm (AID 1127); conditions: ConA-A647 binding fluorescence, higher = more signal;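 further: z combines 667 nm emission intensity with signal-to-noise across three replicate slides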
Chain of Concanavalin-A (Canavalia ensiformis) (P02866 whole entry, looked up): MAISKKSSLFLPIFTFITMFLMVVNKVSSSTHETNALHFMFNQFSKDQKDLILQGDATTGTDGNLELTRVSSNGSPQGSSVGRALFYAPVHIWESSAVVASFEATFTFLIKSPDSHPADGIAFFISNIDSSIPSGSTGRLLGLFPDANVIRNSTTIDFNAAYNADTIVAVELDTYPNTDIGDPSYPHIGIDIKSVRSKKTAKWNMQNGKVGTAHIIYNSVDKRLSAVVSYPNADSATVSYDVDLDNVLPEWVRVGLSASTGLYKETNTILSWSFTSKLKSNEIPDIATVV

[9] = anti-His antibody binders, primary screen, artefact control for SMM control protein annotation, biochemical, small-molecule microarray, 635 nm fluorescence (AID 1128); conditions: anti-His Alexa647 antibody binding, higher = more signal;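 further: score merges feature fluorescence with signal-to-noise for each printed compound spot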
[10] = system: Human papillomavirus type 1a E7 protein (residues 1-88); test: HPV1a E7 small-molecule binders, primary screen, biochemical, small-molecule microarray, residues 1-88, 635 nm (AID 1129); conditions: small-molecule microarray binding, fluorescence 635 nm; higher = more signal
[11] = target: Focal adhesion kinase 1 (Homo sapiens) (UniProt Q05397); test: small-molecule microarray binders of FAK, primary screen, biochemical, 635/667 nm fluorescence, BSA, DTT (AID 1130); conditions: PTK2 binding, 635 nm fluorescence, higher = more signal;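 further: composite of spot emission at 667 nm and signal to noise over triplicate slides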
Chain of Focal adhesion kinase 1 (Homo sapiens) (Q05397 whole entry, looked up): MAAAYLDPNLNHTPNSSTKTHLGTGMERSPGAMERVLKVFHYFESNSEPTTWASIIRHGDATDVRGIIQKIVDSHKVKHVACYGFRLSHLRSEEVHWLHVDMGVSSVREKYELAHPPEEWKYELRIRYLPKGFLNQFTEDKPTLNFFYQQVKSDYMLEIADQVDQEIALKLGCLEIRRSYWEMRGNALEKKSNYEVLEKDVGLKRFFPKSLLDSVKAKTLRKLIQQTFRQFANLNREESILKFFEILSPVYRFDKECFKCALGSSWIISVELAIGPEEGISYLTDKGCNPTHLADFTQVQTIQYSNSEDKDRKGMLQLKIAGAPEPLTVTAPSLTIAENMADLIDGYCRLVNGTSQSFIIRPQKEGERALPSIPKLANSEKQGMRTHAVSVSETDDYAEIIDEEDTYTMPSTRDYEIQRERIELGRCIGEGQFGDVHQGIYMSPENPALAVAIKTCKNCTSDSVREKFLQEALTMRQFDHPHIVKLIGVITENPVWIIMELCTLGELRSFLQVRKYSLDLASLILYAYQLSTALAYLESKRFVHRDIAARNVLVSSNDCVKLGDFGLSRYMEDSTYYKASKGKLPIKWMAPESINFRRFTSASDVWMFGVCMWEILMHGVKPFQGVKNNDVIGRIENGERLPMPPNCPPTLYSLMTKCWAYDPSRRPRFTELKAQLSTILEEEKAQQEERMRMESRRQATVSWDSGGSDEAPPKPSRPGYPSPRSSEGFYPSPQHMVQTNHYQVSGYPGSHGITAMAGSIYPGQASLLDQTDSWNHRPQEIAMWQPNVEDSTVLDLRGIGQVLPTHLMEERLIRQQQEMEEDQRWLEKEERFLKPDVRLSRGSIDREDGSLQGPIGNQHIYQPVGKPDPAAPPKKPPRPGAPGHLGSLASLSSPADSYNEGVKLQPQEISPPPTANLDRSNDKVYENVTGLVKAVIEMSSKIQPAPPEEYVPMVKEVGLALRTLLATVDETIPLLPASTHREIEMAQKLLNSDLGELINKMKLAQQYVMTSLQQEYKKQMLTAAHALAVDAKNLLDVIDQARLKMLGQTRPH

[12] = system: Fibrinogen (Alexa647-labelled); test: fibrinogen binders on compound microarrays, profiling panel, artefact control for SMM control-protein annotation, biochemical, small-molecule microarray, 635/667 nm fluorescence (AID 1131); conditions: fibrinogen-A647 binding fluorescence, higher = more signal;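 further: z-score merges 667 nm fluorescence with per-spot signal-to-noise over triplicate slides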
[13] = target: Follistatin (Homo sapiens) (UniProt P19883); test: follistatin binders on small-molecule microarrays, primary screen, biochemical, small-molecule microarray, 635/667 nm fluorescence (AID 1132); conditions: FST binding, 635 nm fluorescence, higher = more signal
Chain of Follistatin (Homo sapiens) (P19883 whole entry, looked up): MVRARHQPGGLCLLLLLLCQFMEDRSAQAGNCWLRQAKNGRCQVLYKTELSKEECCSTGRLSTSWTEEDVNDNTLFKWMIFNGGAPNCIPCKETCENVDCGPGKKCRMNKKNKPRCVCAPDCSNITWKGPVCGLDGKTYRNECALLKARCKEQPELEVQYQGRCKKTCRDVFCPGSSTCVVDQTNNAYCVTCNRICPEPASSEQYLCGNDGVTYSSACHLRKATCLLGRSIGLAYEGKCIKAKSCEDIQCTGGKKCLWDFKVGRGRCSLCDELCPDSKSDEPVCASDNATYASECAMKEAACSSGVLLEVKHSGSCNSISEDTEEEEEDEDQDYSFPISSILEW

[14] = target: Fibroblast growth factor 2 (Homo sapiens) (UniProt P09038); test: FGF2 binders on small-molecule microarrays, primary screen, biochemical, small-molecule microarray, 635/667 nm fluorescence (AID 1133); conditions: small-molecule microarray binding, FGF2, fluorescence 635/667; higher = more signal
Chain of Fibroblast growth factor 2 (Homo sapiens) (P09038 whole entry, looked up): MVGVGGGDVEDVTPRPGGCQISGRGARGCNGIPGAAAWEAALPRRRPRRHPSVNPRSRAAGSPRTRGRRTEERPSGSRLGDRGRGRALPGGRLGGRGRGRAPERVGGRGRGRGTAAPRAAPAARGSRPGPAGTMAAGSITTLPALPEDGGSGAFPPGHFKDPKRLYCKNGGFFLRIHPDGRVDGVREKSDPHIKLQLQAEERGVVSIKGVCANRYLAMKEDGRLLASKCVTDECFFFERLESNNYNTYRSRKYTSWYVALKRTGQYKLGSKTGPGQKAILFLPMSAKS

[15] = mitochondrial membrane potential change in A549 cells, profiling panel, cell-based, JC-1 fluorescence, basal, 24 h, 100 nL (AID 1138); conditions: higher = more signal;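 further: A549 lung adenocarcinoma cells under basal conditions with no added stimulus; test concentration not given here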
Lefty1 = Lefty1 binders on small-molecule microarrays, primary screen, biochemical, small-molecule microarray, 635/667 nm fluorescence (AID 1139); conditions: small-molecule microarray binding, fluorescence 635/667; higher = more signal
[16] = system: wheat germ agglutinin (Triticum aestivum), Alexa647-labelled; test: wheat germ agglutinin binders on compound microarrays, profiling panel, artefact control for SMM control-protein annotation, biochemical, small-molecule microarray, 635/667 nm fluorescence (AID 1140); conditions: WGA-A647 binding, 635 nm fluorescence, higher = more signal;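 further: score merges 667 nm feature emission with signal to noise over triplicate slides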
[17] = target: Luciferin 4-monooxygenase (Photinus pyralis) (UniProt P08659); test: firefly luciferase enzyme inhibitors, primary screen, biochemical, luminescence, purified enzyme, 2006 set (AID 1141); conditions: SteadyGlo luminescence, 30 min, higher = more signal, called active from +8 up or from −8 down;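 further: cell-free assay with purified firefly luciferase at 100 ng per well in PBS; test concentration not given here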
Chain of Luciferin 4-monooxygenase (Photinus pyralis) (P08659 whole entry, looked up): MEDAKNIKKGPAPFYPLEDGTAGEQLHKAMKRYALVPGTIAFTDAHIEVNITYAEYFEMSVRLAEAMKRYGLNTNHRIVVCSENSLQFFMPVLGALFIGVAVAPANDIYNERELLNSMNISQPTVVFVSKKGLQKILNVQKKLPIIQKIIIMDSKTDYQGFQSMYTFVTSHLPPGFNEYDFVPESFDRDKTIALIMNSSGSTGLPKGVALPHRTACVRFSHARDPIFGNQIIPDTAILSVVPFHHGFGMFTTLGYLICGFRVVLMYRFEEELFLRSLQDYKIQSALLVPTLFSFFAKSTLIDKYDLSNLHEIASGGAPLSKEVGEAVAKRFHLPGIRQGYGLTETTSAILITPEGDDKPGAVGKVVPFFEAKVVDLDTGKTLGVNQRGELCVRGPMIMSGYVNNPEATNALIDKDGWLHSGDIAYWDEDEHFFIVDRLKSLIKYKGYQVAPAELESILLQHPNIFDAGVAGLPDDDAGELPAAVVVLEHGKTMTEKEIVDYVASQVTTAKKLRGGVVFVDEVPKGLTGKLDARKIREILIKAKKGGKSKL

| Structure (SMILES) | composite z-score (Albumin (Bos taurus)) | composite Z-score [1] | composite z-score [2] | composite z-score [3] | composite z-score [4] | composite z-score [5] | composite z-score [6] | composite z-score (Sam68 (KHDRBS1)) | composite z-score [7] | composite z-score [8] | composite z-score [9] | composite z-score [10] | composite z-score [11] | composite z-score [12] | composite z-score [13] | composite z-score [14] | z-score [15] | composite z-score (Lefty1) | composite z-score [16] | z-score [17] |
| --- | --- | --- | --- | --- | --- | --- | --- | --- | --- | --- | --- | --- | --- | --- | --- | --- | --- | --- | --- | --- |
| COC(=O)[C@@]1(Cc2ccccc2)[C@H]2c3cc(C(=O)N(C)C)n(CCO)c3C[C@H]2CN1C(=O)c1ccccc1 | 1.04 | 0.335 (inactive) | 0.0259 | 0.19 | 0.958 | 3.13 | 0.877 | 1.24 | -1.44 | 1.2 | 1.86 | 1.16 | 1.89 | 1.02 | -0.535 | -0.541 | 0.628 | -0.986 | 1.41 | 2.11 (inactive) |
| CCCN1C(=O)[C@@]2(c3ccc([N+](=O)[O-])cc3)CC(=O)N(CC34CC5CC(CC(C5)C3)C4)[C@@H]2c2ccc(CO)cc21 | 0.391 | -0.316 (inactive) | 0.056 | -0.199 | 0.302 | 0.634 | -0.193 | -0.83 | -0.229 | 0.0674 | -0.0371 | -1.01 | 0.195 | -0.171 | 1.23 | 1.12 | -0.284 | -0.0689 | -0.0176 | -0.366 (inactive) |
| CC(C)(C)OC(=O)CC[C@]1(C(=O)NCC(O)CO)N=C(c2ccc(OCCCO)cc2)O[C@H]1c1ccccc1N=[N+]=[N-] (stereo not given in full) | 1.02 | 1.33 (inactive) | 0.163 | 0.149 | 0.719 | 3.53 | 1.03 | 0.723 | 0.0058 | 0.715 | 2.42 | 1.01 | 0.696 | 0.953 | 1.38 | 0.581 | 0.739 | -0.41 | 1.3 | -8.87 (active) |
| CC(C)=C1C(=O)C(c2ccccc2)=C2CN3C(=O)N(CCc4ccccc4)C(=O)[C@]3(C)[C@H]21 | 0.826 | 0.432 (inactive) | 0.0162 | 0.166 | 0.373 | 1.23 | -0.414 | 0.141 | -0.686 | 0.809 | -0.0854 | 0.871 | 0.701 | 0.679 | 0.21 | -0.648 | 1.77 | -0.455 | 0.673 | 0.0775 (inactive) |
| COc1ccc([Si](C)(C)[C@H]2[C@H](CCO)O[C@@]3(C(=O)N(Cc4cccc(N(C=O)c5ccccc5)c4)c4ccccc43)[C@@H]2C)cc1 | 0.291 | -0.313 (inactive) | 0.059 | -0.102 | 0.467 | 1.28 | 0.677 | 1.28 | 0.293 | 1.15 | 0.911 | 1.19 | -0.048 | 0.777 | 0.832 | 0.886 | 0.837 | 1.05 | 0.259 | 0.281 (inactive) |
| C=C(CCCC)/C(=C/C[C@H](OC(=O)c1ccncc1)c1ccccc1OCCO)c1cc(C(=O)OC)ccc1OC | -0.172 | -0.0743 (inactive) | -0.0362 | -0.145 | 0.63 | 1.2 | 0.127 | 1.05 | 0.647 | 0.749 | 2.75 | 0.488 | 0.0357 | 0.013 | 0.95 | 0.969 | 2.03 | 0.979 | -0.0208 | -0.776 (inactive) |
| N#Cc1ccc(C(O)C2C=CC3C(=O)NC(=O)C3N2Nc2ccc(Cl)cc2Cl)cc1 (stereo not given) | 0.956 | 0.868 (inactive) | 0.112 | 0.132 | 0.651 | 2.94 | 1.48 | -0.0258 | -0.581 | 0.489 | 0.299 | 0.534 | 0.352 | 0.732 | -0.0644 | -0.164 | 1.28 | -0.781 | 1.08 | 0.293 (inactive) |
| O=C1N(Cc2ccccc2)c2ccccc2C[C@@]12COC(c1ccc(OCCCO)cc1)=N2 | 0.809 | -0.267 (inactive) | 0.251 | -0.0595 | 0.471 | 2.51 | 0.756 | 1.15 | -0.366 | 0.582 | 1.55 | 1.21 | 0.75 | 0.785 | 1.3 | 0.326 | 0.0331 | -0.319 | 0.98 | -1.92 (inactive) |
| O=C(N1CCOCC1)[C@@]1(Cc2ccccc2)COC(c2ccc(OCCCO)cc2)=N1 | 1 | -0.0252 (inactive) | 0.14 | 0.245 | 0.769 | 2.7 | 0.872 | 1.19 | -0.354 | 0.578 | 2.69 | 1.23 | 0.674 | 0.767 | -0.119 | -0.445 | -1.04 | -1.1 | 0.603 | -0.276 (inactive) |
| CN(C)CCCNC(=O)[C@@]1(C)c2ccccc2C(=O)N(Cc2ccc(OC(F)(F)F)cc2)[C@H]1c1ccc(CO)cc1 | 0.548 | 0.0333 (inactive) | -0.139 | -0.0357 | 0.706 | 1.83 | 1.03 | 0.0786 | -0.616 | -0.451 | 0.117 | 0.365 | 0.37 | 0.294 | 0.948 | 0.389 | -0.664 | -0.425 | 0.668 | 0.14 (inactive) |
| CC(=O)OCC1C2CC[C@H]3C(OCc4ccc(F)cc4C(F)(F)F)OC[C@]4(C)[C@H]3C2=C(CN4C(=O)OC(C)(C)C)[C@H](C)C1COC(C)=O (stereo not given in full) | 0.349 | -0.342 (inactive) | 0.16 | 0.117 | 0.807 | 0.826 | 0.95 | 0.0524 | -1.86 | 1.12 | 1.14 | -0.267 | 0.0527 | 0.783 | -0.603 | -1.66 | 1.71 | -0.372 | 0.517 | 1.62 (inactive) |
